Assay results from PubChem BioAssay (NCATS).
Values joined by “and” are separate entries in the source; they are usually repeats but may differ in a detail not shown here. Equal entries are not always repeated. Inconclusive results are not listed. Where a call stands in place of a potency, no number is given. Unmarked numbers belong to inactive results. Active and inactive are the calls of the source. Calls come from the whole dose curve; as a rule, active = well fitted curve in the direction sought with a large enough effect; inconclusive = small, poorly fitted or top-dose-only effect, or another doubt; inactive = no such curve, though single readings can be large; an effect the other way counts as inactive or inconclusive.

Legend:
[1] = qHTS of pediatric cancer cell lines to identify multiple opportunities for drug repurposing: Primary screen for BT-12 cells (AID 1347101); note: nearly all actives have a fitted effect of over 25% in size; note: potency is the fitted concentration of half-maximal effect
Procedure, shortened: (§1)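 Cells (500-1,000/well) rested 5 h, then received compounds for 48 h; metabolically active cells were measured by CellTiter-Glo luminescence. Final concentrations spanned up to 46 µM (MIPE, 11-point) or 0.59 nM-46 µM (NPC, 8-point) in primary screens, 11-point in follow-ups.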

[2] = qHTS of pediatric cancer cell lines to identify multiple opportunities for drug repurposing: Primary screen for Rh18 cells (AID 1347102); note: nearly all actives have a fitted effect of over 65% in size
Procedure, shortened: (§2)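 Cells (500-1,000/well) in growth media were settled 5 h at 37 degrees C, then given compounds for 48 h. Viability was read as CellTiter-Glo luminescence. Primary runs used MIPE at 11 points (0.78 nM-46 µM) and NPC at 8 points (0.59 nM-46 µM); follow-ups used 11 points.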

[3] = qHTS of pediatric cancer cell lines to identify multiple opportunities for drug repurposing: Primary screen for MG 63 (6-TG R) cells (AID 1347105); note: nearly all actives have a fitted effect of over 50% in size; note: potency is the fitted concentration of half-maximal effect
Procedure, shortened: (§3)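 Cells plated at 500-1,000/well in growth medium, compounds added after 5 h. MIPE tested at 11 points (from 0.78 nM), NPC at 8 points (from 0.59 nM). CellTiter-Glo luminescence after 48 h; concentration-response curves from primary screen.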

[4] = qHTS of pediatric cancer cell lines to identify multiple opportunities for drug repurposing: Primary screen for control Hh wild type fibroblast cells (AID 1347106); note: nearly all actives have a fitted effect of over 55% in size; note: potency is the fitted concentration of half-maximal effect;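 for activity change, negative = cytotoxic: series mostly up to about 46 µM; a drop in luminescence marks cytotoxicity and a rise apparent proliferation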
Procedure, shortened: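 Viability after 48 h compound treatment at 37C, 500-1,000 cells/well, read as ATP luminescence with CellTiter-Glo. Primary screens used 11-point (MIPE, 0.78 nM-46 µM) or 8-point (NPC, 0.59 nM-46 µM) final concentrations; follow-up screens used 11-point dilutions.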

[5] = qHTS of pediatric cancer cell lines to identify multiple opportunities for drug repurposing: Primary screen for Rh41 cells (AID 1347108); note: nearly all actives have a fitted effect of over 70% in size; note: potency is the fitted concentration of half-maximal effect;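 for activity change, negative = cytotoxic: series mostly up to about 46 µM; luminescence drop marks cytotoxic hits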
Procedure, shortened: as §3

[6] = qHTS of pediatric cancer cell lines to identify multiple opportunities for drug repurposing: Primary screen for OHS-50 cells (AID 1347103); note: nearly all actives have a fitted effect of over 40% in size; note: potency is the fitted concentration of half-maximal effect
Procedure, shortened: as §1

[7] = qHTS of pediatric cancer cell lines to identify multiple opportunities for drug repurposing: Primary screen for RD cells (AID 1347104); note: nearly all actives have a fitted effect of over 55% in size; note: potency is the fitted concentration of half-maximal effect
Procedure, shortened: as §3

[8] = qHTS of pediatric cancer cell lines to identify multiple opportunities for drug repurposing: Primary screen for Rh30 cells (AID 1347107); note: nearly all actives have a fitted effect of over 75% in size; note: potency is the fitted concentration of half-maximal effect; for activity change, negative = cytotoxic: series mostly up to about 46 µM
Procedure, shortened: as §2

[9] = qHTS of pediatric cancer cell lines to identify multiple opportunities for drug repurposing: Confirmatory screen for DAOY cells (AID 1347114); note: nearly all actives have a fitted effect of over 65% in size; note: potency is the fitted concentration of half-maximal effect
Procedure, shortened: (§4)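 Viability measured as metabolically active cells via CellTiter-Glo luminescence following 48 hours of compound exposure, 11-point dilutions in confirmatory testing. 500-1,000 cells/well plated 5 hours before dosing; controls were DMSO and 2.3 µM bortezomib.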

[10] = qHTS of pediatric cancer cell lines to identify multiple opportunities for drug repurposing: Confirmatory screen for NB-EBc1 cells (AID 1347115);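 note: cells exposed to compound for 48 h before the viability read; nearly all actives have a fitted effect of over 45% in size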
Procedure, shortened: as §2

[11] = qHTS of pediatric cancer cell lines to identify multiple opportunities for drug repurposing: Confirmatory screen for TC32 cells (AID 1347118);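 note: potency is the fitted concentration of half-maximal effect; cells exposed to compound for 48 h before the read; nearly all actives have a fitted effect of over 65% in size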
Procedure, shortened: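 qHTS, TC32, 48 h drug treatment, CellTiter-Glo luminescence as a proxy for metabolically active cells; primary top concentration 46 µM (MIPE 11-pt, NPC 8-pt); confirmatory 11-pt.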

[12] = qHTS of pediatric cancer cell lines to identify multiple opportunities for drug repurposing: Confirmatory screen for NB1643 cells (AID 1347109); note: potency is the fitted concentration of half-maximal effect; nearly all actives have a fitted effect of over 45% in size
Procedure, shortened: as §2

[13] = qHTS of pediatric cancer cell lines to identify multiple opportunities for drug repurposing: Confirmatory screen for A673 cells (AID 1347110);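 note: potency is the fitted concentration of half-maximal effect; cells exposed to compound for 48 h before the viability read; nearly all actives have a fitted effect of over 65% in size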
Procedure, shortened: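 Viability was read as ATP luminescence (CellTiter-Glo) after 48 h of compound exposure at 37 C in A673 cells seeded at 500-1,000/well. Titrations reached 46 uM final, with 11 points in the confirmatory screen. Concentration-response curves were fitted directly.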

[14] = qHTS of pediatric cancer cell lines to identify multiple opportunities for drug repurposing: Confirmatory screen for SK-N-MC cells (AID 1347111);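 note: potency is the fitted concentration of half-maximal effect; cells exposed to compound for 48 h before the readout; nearly all actives have a fitted effect of over 70% in size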
Procedure, shortened: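 Metabolically active cells were quantified by ATP-dependent luminescence (CellTiter-Glo, 15 min at room temperature) following 48 h treatment. Cells had been plated at 500-1,000 per well and settled for 5 h beforehand.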

[15] = qHTS of pediatric cancer cell lines to identify multiple opportunities for drug repurposing: Confirmatory screen for BT-12 cells (AID 1347112); note: potency is the fitted concentration of half-maximal effect; nearly all actives have a fitted effect of over 55% in size
Procedure, shortened: as §2

[16] = qHTS of pediatric cancer cell lines to identify multiple opportunities for drug repurposing: Confirmatory screen for LAN-5 cells (AID 1347113)
Procedure, shortened: as §2

[17] = qHTS of pediatric cancer cell lines to identify multiple opportunities for drug repurposing: Confirmatory screen for SJ-GBM2 cells (AID 1347116); note: potency is the fitted concentration of half-maximal effect; nearly all actives have a fitted effect of over 60% in size
Procedure, shortened: as §4

[18] = qHTS of pediatric cancer cell lines to identify multiple opportunities for drug repurposing: Confirmatory screen for BT-37 cells (AID 1347117); note: potency is the fitted concentration of half-maximal effect; nearly all actives have a fitted effect of over 55% in size
Procedure, shortened: as §2

[19] = qHTS of pediatric cancer cell lines to identify multiple opportunities for drug repurposing: Confirmatory screen for MG 63 (6-TG R) cells (AID 1347119)
Procedure, shortened: as §2

## CNC(=O)c1ccc(N2C(=S)N(c3ccc(C#N)c(C(F)(F)F)c3)C(=O)C23CCC3)cc1F
[1]
  Potency: inactive
[2]
  Potency: inactive
[3]
  Potency: 11.8 µM (active)
[4]
  Potency: 13.2 µM (active)
[5]
  Potency: 11.8 µM (active)

## CN1CCN(C(=O)O[C@H]2c3nccnc3C(=O)N2c2ccc(Cl)cn2)CC1
[1]
  Potency: inactive
[6]
  Potency: inactive
[7]
  Potency: inactive
[3]
  Potency: inactive
[4]
  Potency: inactive
[8]
  Potency: inactive
[5]
  Potency: inactive

## C#CCN(C)[C@H](C)Cc1ccccc1
[1]
  Potency: inactive
[6]
  Potency: inactive
[7]
  Potency: inactive
[3]
  Potency: inactive
[4]
  Potency: inactive
[8]
  Potency: inactive
[5]
  Potency: inactive

## COc1ccccc1N1CCNCC1
[1]
  Potency: inactive
[6]
  Potency: inactive
[7]
  Potency: inactive
[3]
  Potency: inactive
[4]
  Potency: inactive
[8]
  Potency: inactive
[5]
  Potency: inactive

## OCCOc1ccccc1
[1]
  Potency: inactive
[6]
  Potency: inactive
[3]
  Potency: inactive
[4]
  Potency: inactive
[8]
  Potency: inactive
[5]
  Potency: inactive

## CCN(CC)CCN1C(=O)CN=C(c2ccccc2F)c2cc(Cl)ccc21
[1]
  Potency: inactive
[2]
  Potency: inactive
[3]
  Potency: inactive
[4]
  Potency: inactive
[8]
  Potency: inactive

## CC1NCCOC1c1ccccc1 (stereo unspecified)
[1]
  Potency: inactive
[6]
  Potency: inactive
[7]
  Potency: inactive
[3]
  Potency: inactive
[4]
  Potency: inactive
[8]
  Potency: inactive

## c1ccc(C2CC2)c(OCC2=NCCN2)c1
[1]
  Potency: inactive
[2]
  Potency: inactive
[3]
  Potency: inactive
[4]
  Potency: inactive
[8]
  Potency: inactive
[5]
  Potency: inactive

## Fc1ccc(C(OCCN2CCN(CCCc3ccccc3)CC2)c2ccc(F)cc2)cc1
[1]
  Potency: 21.7 µM (active) and 24.6 µM (active)
[6]
  Potency: 10.9 µM (active) and 15.5 µM (active)
[3]
  Potency: 21.1 µM (active)
[4]
  Potency: inactive
[5]
  Potency: 20.9 µM (active)

## CC(=O)Nc1cc([As](=O)(O)O)ccc1O
[1]
  Potency: inactive
[6]
  Potency: inactive
[3]
  Potency: inactive
[4]
  Potency: inactive
[8]
  Potency: inactive

## NCC(CC(=O)O)c1ccc(Cl)cc1 (stereo unspecified)
[1]
  activity change, negative = cytotoxic: 1.13% [at 0.745 µM]
[6]
  activity change, negative = cytotoxic: -11.1% [at 0.73 µM]
[7]
  activity change, negative = cytotoxic: 1.05% [at 0.597 µM]
[3]
  activity change, negative = cytotoxic: -15.2% [at 0.597 µM]
[4]
  activity change, negative = cytotoxic: 6.77% [at 0.597 µM]
[8]
  activity change, negative = cytotoxic: -0.257% [at 0.597 µM]
[5]
  activity change, negative = cytotoxic: 9.97% [at 0.597 µM]

## CN1C[C@H](CNC(=O)OCc2ccccc2)C[C@@H]2c3cccc4c3c(cn4C)C[C@H]21
[1]
  Potency: 15.5 µM (active)
[6]
  Potency: 21.9 µM (active)
[3]
  Potency: inactive
[4]
  Potency: inactive
[8]
  Potency: inactive

## O=c1[nH]c2ccccc2n1C1CCN(CCCC(c2ccc(F)cc2)c2ccc(F)cc2)CC1
[1]
  Potency: 15.5 µM (active)
[6]
  Potency: 17.4 µM (active)
[4]
  Potency: inactive
[8]
  Potency: inactive

## NCC1(CC(=O)O)CCCCC1
[1]
  Potency: inactive
[6]
  Potency: inactive
[7]
  Potency: inactive
[3]
  Potency: inactive
[4]
  Potency: inactive
[8]
  Potency: inactive

## Clc1cccc(N2CCNCC2)c1
[1]
  Potency: inactive
[2]
  Potency: inactive
[3]
  Potency: inactive
[4]
  Potency: inactive
[8]
  Potency: inactive

## Clc1ccc(COC(Cn2ccnc2)c2ccc(Cl)cc2Cl)cc1 (stereo unspecified)
[1]
  Potency: 15.5 µM (active)
[2]
  Potency: inactive
[3]
  Potency: inactive
[4]
  Potency: inactive
[8]
  Potency: inactive

## Oc1cc(Cl)ccc1Oc1ccc(Cl)cc1Cl
[1]
  Potency: 20.5 µM (active)
[6]
  Potency: 28.9 µM (active)
[7]
  Potency: 39.4 µM (active) and 23.7 µM (active)
[3]
  Potency: 24.8 µM (active)
[4]
  Potency: inactive
[8]
  Potency: inactive

## O=c1oc2ccccc2c(O)c1C(CC(O)c1ccc(-c2ccc(Br)cc2)cc1)c1ccccc1 (stereo unspecified)
[1]
  Potency: inactive
[6]
  Potency: inactive
[7]
  Potency: inactive
[3]
  Potency: inactive
[4]
  Potency: inactive
[8]
  Potency: inactive
[5]
  Potency: inactive

## CC(C)CC(N(C)C)C1(c2ccc(Cl)cc2)CCC1 (stereo unspecified)
[1]
  Potency: inactive
[6]
  Potency: inactive
[3]
  Potency: inactive
[4]
  Potency: inactive
[8]
  Potency: inactive
[9]
  Potency: inactive
[10]
  Potency: inactive
[11]
  Potency: 23.3 µM (active)

## CNCC(O)c1ccc(O)cc1 (stereo unspecified)
[1]
  Potency: inactive
[6]
  Potency: inactive
[7]
  Potency: inactive
[3]
  Potency: inactive
[4]
  Potency: inactive
[8]
  Potency: inactive
[5]
  Potency: inactive

## C[C@@H]1O[C@@H](O[C@H]2C[C@@H](O)[C@]3(CO)[C@H]4[C@H](O)C[C@]5(C)[C@@H](C6=CC(=O)OC6)CC[C@]5(O)[C@@H]4CC[C@]3(O)C2)[C@H](O)[C@H](O)[C@H]1O
[1]
  Potency: 27.3 nM (active) and 61.7 nM (active)
[6]
  Potency: 19.3 nM (active) and 49 nM (active)
[7]
  Potency: 14.8 nM (active) and 33.5 nM (active)
[3]
  Potency: 14.8 nM (active) and 33.5 nM (active)
[4]
  Potency: 0.0148 µM (active)
[8]
  Potency: inactive
[12]
  Potency: 369 nM (active) and 585 nM (active)
[13]
  Potency: 329 nM (active) and 282 nM (active)
[14]
  Potency: 131 nM (active) and 293 nM (active)
[15]
  Potency: 131 nM (active) and 147 nM (active)
[16]
  Potency: 329 nM (active) and 414 nM (active)
[9]
  Potency: 73.7 nM (active) and 56.2 nM (active)
[17]
  Potency: 0.261 µM (active)
[18]
  Potency: 65.7 nM (active) and 92.8 nM (active)
[11]
  Potency: 92.8 nM (active) and 165 nM (active)
[19]
  Potency: 104 nM (active) and 117 nM (active)

## CCCN1CCC[C@@H]2Cc3[nH]ncc3C[C@H]21
[1]
  Potency: inactive
[6]
  Potency: inactive
[3]
  Potency: inactive
[4]
  Potency: inactive
[8]
  Potency: inactive

## NP(N)(=O)NC(=O)c1ccc(F)cc1
[1]
  Potency: inactive
[6]
  Potency: inactive
[7]
  Potency: inactive
[3]
  Potency: inactive
[4]
  Potency: inactive
[8]
  Potency: inactive

## CCCC1CCCCN1 (stereo unspecified)
[1]
  Potency: inactive
[6]
  Potency: inactive
[7]
  Potency: inactive
[3]
  Potency: inactive
[4]
  Potency: inactive
[8]
  Potency: inactive

## CC1OC(C)OC(C)O1 (stereo unspecified)
[1]
  Potency: inactive
[2]
  Potency: inactive
[3]
  Potency: inactive
[4]
  Potency: inactive
[8]
  Potency: inactive
[5]
  Potency: inactive

## CCN(CC)C(=O)N[C@@H]1C=C2c3cccc4[nH]cc(c34)C[C@@H]2N(C)C1
[1]
  Potency: inactive
[6]
  Potency: inactive
[3]
  Potency: inactive
[4]
  Potency: inactive
[8]
  Potency: inactive

## CCC(COC(=O)c1cc(OC)c(OC)c(OC)c1)(c1ccccc1)N(C)C (stereo unspecified)
[2]
  Potency: inactive
[7]
  Potency: inactive
[3]
  Potency: inactive
[4]
  Potency: inactive
[8]
  Potency: inactive
[5]
  Potency: inactive

## c1ccc2c(c1)Nc1ccccc1S2
[1]
  Potency: inactive
[3]
  Potency: inactive
[4]
  Potency: inactive
[8]
  Potency: inactive

## CC(O)(CS(=O)(=O)c1ccc(F)cc1)C(=O)Nc1ccc(C#N)c(C(F)(F)F)c1 (stereo unspecified)
[7]
  Potency: 5.9 µM (active)
[3]
  Potency: 3.72 µM (active)
[8]
  Potency: 3.72 µM (active)
[5]
  Potency: 3.72 µM (active)

## O=C(O)C(=O)c1cn(Cc2ccccc2)c2ccc(-c3ccc(OC(F)(F)F)cc3)cc12
[1]
  Potency: inactive
[3]
  Potency: inactive
[4]
  Potency: inactive
[8]
  Potency: inactive
